Fam108B counter: Fam108B inhibition, counter-screen for RBBP9 inhibitors | hit rate 0.33% among 300,000 | inhibition, % at 9.51 µM | recombinant Fam108B, FP-Rh probe fluorescence polarization;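 active = inhibition above the screen mean inhibition plus 3 SD, computed separately per campaign, cut at about 18% in these data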;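 note: inhibitors lower polarization as less probe binds the enzyme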
GSTO1 counter: GSTO1 inhibition, counter-screen for RBBP9 inhibitors; hit rate 1.1% among 300,000; recombinant GSTO1, activity-based probe fluorescence polarization; inhibition, % at 5.96 µM;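 active = inhibition above the campaign mean inhibition plus 3 SD, cut at about 35% in these data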;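 note: 0% = GSTO1-1 with DMSO and 100% = wells lacking GSTO1-1 enzyme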
Target sequence (P78417 whole entry, looked up): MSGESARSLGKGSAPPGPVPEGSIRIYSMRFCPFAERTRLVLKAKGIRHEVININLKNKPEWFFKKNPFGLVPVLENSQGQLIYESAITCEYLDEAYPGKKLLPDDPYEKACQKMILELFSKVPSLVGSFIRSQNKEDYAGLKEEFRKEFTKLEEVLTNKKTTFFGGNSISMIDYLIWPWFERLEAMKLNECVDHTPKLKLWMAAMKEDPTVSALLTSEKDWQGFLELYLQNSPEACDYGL
PME-1 primary: PME-1 (human) inhibition. Q9Y570. recombinant PME-1, FP-Rh probe fluorescence polarization. inhibition, % at 5.9 µM. hit rate 0.53% among 320,000. AID 2130;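 active = inhibition above the campaign mean of all compounds plus 3 SD, cut at about 26% in these data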;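 note: competitive labeling of PME-1 active site by serine hydrolase directed probe; 0% = PME-1 with DMSO and 100% = wells lacking PME-1 enzyme; inhibitors block probe labeling so polarization falls and inhibition rises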
LYPLA2 counter: counter-screen for PME1 inhibitors: inhibitors of human LYPLA2. hit rate 0.38% among 320,000. AID 2177. recombinant LYPLA2, FP-Rh probe fluorescence polarization. inhibition, % at 5.9 µM;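 active = inhibition above the screen-wide mean plus 3 SD, limit set per campaign, cut at about 26% in these data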;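 note: 0% = LYPLA2 with DMSO and 100% = wells lacking LYPLA2 enzyme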
Target sequence (O95372 whole entry, looked up): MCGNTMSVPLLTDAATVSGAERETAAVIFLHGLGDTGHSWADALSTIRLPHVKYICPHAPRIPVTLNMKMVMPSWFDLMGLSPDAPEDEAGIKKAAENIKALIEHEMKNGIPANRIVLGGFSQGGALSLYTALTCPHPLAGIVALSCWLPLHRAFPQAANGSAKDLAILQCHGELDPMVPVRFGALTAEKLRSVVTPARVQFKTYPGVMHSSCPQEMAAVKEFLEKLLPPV
PAD4 FP inh: inhibitors of human PAD4 | inhibition, % at 6.36 µM | recombinant PAD4, RCA probe fluorescence polarization | hit rate 0.41% among 330,000 | Q9UM07;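 active = percent inhibition above a cutoff equal to the mean of all tested compounds plus 3 SD, cut at about 15% in these data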;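 note: 0% = PAD4 with RCA probe and DMSO and 100% = probe without PAD4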
LYPLA1 counter: counter-screen for PME1 inhibitors: inhibitors of human LYPLA1; hit rate 0.16% among 320,000; inhibition, % at 5.9 µM; O75608; recombinant LYPLA1, FP-Rh probe fluorescence polarization;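 active = inhibition above the mean of all tested compounds plus 3 SD, set per campaign, cut at about 14% in these data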;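 note: inhibitors block serine hydrolase probe labeling of LYPLA1 so polarization falls; 0% = enzyme with DMSO and 100% = wells lacking LYPLA1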
Fam108b confirm: confirmation of mouse Fam108b serine hydrolase inhibitors | hit rate 44% among 930 | inhibition, % at 9.51 µM | recombinant Fam108b, FP-Rh probe fluorescence polarization | shares compounds with Fam108B counter;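 active = inhibition above a limit from the primary screen, the mean over all compounds plus 3 SD, cut at about 19% in these data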;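 note: 0% = median of active Fam108b wells and 100% = catalytically dead S170A mutant; inhibitors free the probe so polarization falls as inhibition rises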
Fam108b inh: inhibits mouse Fam108b in gel-based ABPP | shares compounds with Fam108B counter | recombinant Fam108b, fluorophosphonate probe | inhibition, % at 20 µM | hit rate 44% among 260; in the data active = inhibition above about 40%
Active calls of the source: *; · = no result given. Only some compounds are listed: those with a hit (about 1.8% of all), similar ones and a draw of the others.

SMILES	Fam108B counter	GSTO1 counter	PME-1 primary	LYPLA2 counter	PAD4 FP inh	LYPLA1 counter	Fam108b confirm	others
Cc1cc2nc(-c3ccc(SCc4ccc(C#N)cc4)nc3)[nH]c2cc1C	26*	-10	3	-24	3	-15	6
COc1ccc(NC(=O)COC(=O)C2CC3C=CC2C3)cc1 (stereo unspecified)	-2	0	-2	7	0	4	·
CC1Cc2cc(S(=O)(=O)N3CCN(c4ccc(Cl)cc4)CC3)ccc2N1C(=O)C1CC1 (stereo unspecified)	-3	-8	3	0	-5	6	·
Cc1[nH]c2ccccc2c1/C=N/Nc1ccccc1[N+](=O)[O-]	22*	6	47*	4	1	3	-8
C#Cc1ccc([C@@H]2C=C(C(=O)OCC=C)O[C@H](OCc3ccc(CO)cc3)C2)cc1	-3	4	-7	4	-8	-1	·
CCOC(=O)/C(=N/Nc1ccccc1)c1csc(Nc2ccccc2)n1	22*	3	10	-8	-5	-14	-7
COc1ccc(Nc2nc3ccccc3nc2NS(=O)(=O)c2cccs2)c(OC)c1	23*	5	0	-9	-3	0	13
Oc1cccc(Nc2nc(O)c(/C=C3\C=Nc4ccccc43)s2)c1	44*	-109	28*	-21	-22	-19	16
S=C(NCc1ccc2[nH]c3c(c2c1)CCCC3)Nc1ccccc1	21*	-5	9	7	-1	-2	13
COc1ccc(O)c(-c2cc(-c3cccc(Br)c3)n[nH]2)c1	18*	-15	42*	-1	-7	1	-3
Fc1ccc(-c2nc(-c3cccs3)[nH]c2-c2ccc(F)cc2)cc1	19*	-2	15	15	-2	4	6
O=C(NC1CCCC1)c1cccc(Oc2ccccc2)c1	-2	3	4	9	9	0	·
O=[N+]([O-])c1ccc(NN=Cc2cccc(O)c2O)cc1	·	·	·	·	·	·	·	Fam108b inh=40*
COc1ccc(CN(CCN(C)C)c2ccccn2)cc1	0	-6	3	-3	-5	1	·
CCOC(=O)c1c(NC(=O)/C=C/c2ccc3c(c2)OCO3)sc(C)c1CC	82*	-6	-30	-11	-8	-5	-7
O=C(CN1CCOCC1)Nc1nc2ccc(Cl)cc2s1	2	3	-5	-3	-4	-2	·
CN(C)c1ccc(NC(=O)c2cccc(C(=O)Nc3ccc(N(C)C)cc3)n2)cc1	21*	11	-18	2	3	7	32*	Fam108b inh=35
CCOc1ccccc1Nc1nc(-c2sc(NC(=O)c3ccc([N+](=O)[O-])cc3)nc2C)cs1	22*	-2	19	-16	-6	-21	24*
Oc1c(Br)cc(Br)c(/C=N/n2c(-c3ccccc3)n[nH]c2=S)c1Br	19*	-15	38*	6	-6	2	16
Nc1nc(-c2c[nH]c3ccccc23)cs1	-4	-5	-2	-13	-71	-8	·
CC1=NN(c2ccccc2)C(=O)/C1=C/c1ccc[nH]1	4	2	5	0	1	-1	·
CSCCC(NC(=O)c1cccc(C)c1)C(=O)NCc1cccs1 (stereo unspecified)	·	·	·	·	-3	·	·
CCN(CC(=O)Nc1ccc(NC(C)=O)cc1)C(=O)c1cc(CN2C(=O)c3ccccc3C2=O)ccc1OC	-1	4	5	2	-2	1	·
CCN(C[C@H]1N[C@@](CC)(C(=O)OC)[C@H]2C(=O)N(Cc3ccccc3)C(=O)[C@@H]12)C(=O)c1ccc(C(C)(C)C)cc1	·	·	·	·	5	·	·
C/C(=N\Nc1ccc(S(=O)(=O)Nc2ccc(Cl)cc2)cc1[N+](=O)[O-])c1ccc(N2CCOCC2)cc1	35*	-2	2	1	-2	-2	5
SMILES	Fam108B counter	GSTO1 counter	PME-1 primary	LYPLA2 counter	PAD4 FP inh	LYPLA1 counter	Fam108b confirm	others
CC(C)Cn1c(-c2cc(Br)ccc2F)nc2c1c(=O)[nH]c(=O)n2CC(C)C	4	0	16	1	2	-6	·
O=[N+]([O-])c1ccc(N/N=C/c2ccccc2O)cc1	47*	-14	45*	-7	-3	-16	30*
Cc1noc(NS(=O)(=O)c2ccc(NC(=O)c3cnc4n(c3=O)CCS4)cc2)c1C	-1	-3	1	9	5	1	·
COc1ccc(CNC(=O)c2ccc3nccnc3c2)cc1	19*	6	-1	9	-1	5	5
Cc1csc(NC(=O)CSc2nnc(-c3ccoc3C)n2Cc2ccco2)n1	0	0	8	-1	7	-3	·
COc1ccc2[nH]c3c(N4CCc5ccccc5C4)ncnc3c2c1	19*	9	30*	17	4	-2	-5
O=C(Nc1cccc(-c2csc(Nc3ccc(Cl)cc3)n2)c1)c1ccccc1	24*	-20	1	-18	-2	-26	20*
O=C(Nc1cccc(-c2csc(Nc3ccccc3)n2)c1)c1cc([N+](=O)[O-])cc(C(F)(F)F)c1	37*	-5	31*	-5	1	-16	21*
CC(=O)c1ccc(NC(=S)NCCc2cccc(Cl)c2)cc1	-8	-6	0	-10	-4	-12	·
O=c1c(=Cc2cc([N+](=O)[O-])cc([N+](=O)[O-])c2O)sc2nc3ccccc3n12	·	·	·	·	·	·	·	Fam108b inh=20
Clc1ccc(C2Nc3cccc4cccc(c34)N2)cc1	28*	35*	19	2	1	-5	22*
CCOC(=O)C1CCCN(C(=O)c2cc(S(=O)(=O)N3CCCCC3)ccc2Cl)C1 (stereo unspecified)	1	3	9	-1	3	0	·
O=P(Cc1ccccc1)(c1ccccc1)c1ccccc1	0	3	-6	1	-2	2	·
COc1cccc2[nH]c(C(=O)NN)c(N)c12	3	16	20	4	-12	0	·
Brc1csc(/C=N/Nc2nc3ccccc3s2)c1	32*	-19	31*	20	-3	-10	37*
COc1ccc(C(CNC(=O)C(=O)NC2CCCCC2)N2CCN(C)CC2)cc1 (stereo unspecified)	1	1	-3	8	1	3	·
Cc1ccc(OC2=NS(=O)(=O)c3ccccc32)cc1	-2	-1	2	-2	0	2	·
N/C(CSc1ccc(Cl)cc1)=N\S(=O)(=O)c1ccc(Cl)cc1	2	14	4	5	0	3	·
CN(C)S(=O)(=O)c1cccc(NC(=S)N/N=C/c2cc(Br)ccc2O)c1	29*	-55	38*	-15	0	-16	3
